Experiments:
Assay in all cases: log2 ratio of Biotin-Ahx-Ub-VS probe labelling (fragment/DMSO); higher = less target engagement (more negative = stronger competition), active = hit call of the paper (q ≤ 0.05, log2 ratio ≤ -1)
Settings in all cases: compound concentration: 200 uM; treatment time: 3 h
USP34 = USP34 (UniProt Q70CQ2)
Summary of the method: (§1)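 The table lists average log2 ratios of fragment over vehicle, from an unpaired t-test on global-median-normalised Spectronaut label-free quantities. Proteins with ≥2 unique peptides were used. Samples were HEK293T lysate (495 µg) treated in triplicate with fragment at 200 µM or vehicle for 3 h, then with Biotin-Ahx-Ub-VS (0.5 µM final) for 1 h, with labelled DUBs NeutrAvidin-enriched and run by diaPASEF LC-MS/MS.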

USP36 = target: T1, USP36 (UniProt Q9P275)
T1 sequence (whole entry): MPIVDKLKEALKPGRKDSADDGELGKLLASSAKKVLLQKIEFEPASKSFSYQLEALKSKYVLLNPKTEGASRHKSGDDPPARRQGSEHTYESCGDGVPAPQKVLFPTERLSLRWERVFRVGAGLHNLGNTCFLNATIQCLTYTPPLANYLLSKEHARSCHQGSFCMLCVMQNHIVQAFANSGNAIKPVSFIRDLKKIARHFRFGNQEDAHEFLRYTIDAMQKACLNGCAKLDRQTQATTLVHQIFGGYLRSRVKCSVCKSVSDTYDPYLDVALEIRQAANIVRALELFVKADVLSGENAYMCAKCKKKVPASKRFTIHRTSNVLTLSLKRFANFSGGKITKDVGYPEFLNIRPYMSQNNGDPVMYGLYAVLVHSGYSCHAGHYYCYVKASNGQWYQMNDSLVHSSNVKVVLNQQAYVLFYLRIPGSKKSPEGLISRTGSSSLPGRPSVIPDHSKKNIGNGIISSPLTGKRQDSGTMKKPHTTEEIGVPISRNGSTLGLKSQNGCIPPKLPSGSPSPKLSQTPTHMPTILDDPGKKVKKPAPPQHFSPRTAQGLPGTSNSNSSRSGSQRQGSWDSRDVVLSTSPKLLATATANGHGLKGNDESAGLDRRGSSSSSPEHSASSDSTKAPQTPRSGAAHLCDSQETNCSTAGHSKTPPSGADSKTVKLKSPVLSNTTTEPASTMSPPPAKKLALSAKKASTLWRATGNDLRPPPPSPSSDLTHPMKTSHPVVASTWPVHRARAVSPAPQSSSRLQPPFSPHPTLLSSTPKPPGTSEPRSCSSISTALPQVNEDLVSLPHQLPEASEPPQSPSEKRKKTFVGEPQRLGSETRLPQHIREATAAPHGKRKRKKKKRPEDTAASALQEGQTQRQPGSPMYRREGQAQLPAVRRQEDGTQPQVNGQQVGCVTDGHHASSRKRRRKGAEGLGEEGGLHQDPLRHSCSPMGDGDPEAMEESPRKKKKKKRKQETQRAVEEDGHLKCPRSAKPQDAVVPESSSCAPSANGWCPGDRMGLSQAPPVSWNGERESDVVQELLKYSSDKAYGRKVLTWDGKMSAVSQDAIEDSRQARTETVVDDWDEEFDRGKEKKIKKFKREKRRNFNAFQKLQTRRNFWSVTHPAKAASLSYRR
Summary of the method: as §1

USP38 = target: T2, USP38 (UniProt Q8NB14)
T2 sequence (whole entry): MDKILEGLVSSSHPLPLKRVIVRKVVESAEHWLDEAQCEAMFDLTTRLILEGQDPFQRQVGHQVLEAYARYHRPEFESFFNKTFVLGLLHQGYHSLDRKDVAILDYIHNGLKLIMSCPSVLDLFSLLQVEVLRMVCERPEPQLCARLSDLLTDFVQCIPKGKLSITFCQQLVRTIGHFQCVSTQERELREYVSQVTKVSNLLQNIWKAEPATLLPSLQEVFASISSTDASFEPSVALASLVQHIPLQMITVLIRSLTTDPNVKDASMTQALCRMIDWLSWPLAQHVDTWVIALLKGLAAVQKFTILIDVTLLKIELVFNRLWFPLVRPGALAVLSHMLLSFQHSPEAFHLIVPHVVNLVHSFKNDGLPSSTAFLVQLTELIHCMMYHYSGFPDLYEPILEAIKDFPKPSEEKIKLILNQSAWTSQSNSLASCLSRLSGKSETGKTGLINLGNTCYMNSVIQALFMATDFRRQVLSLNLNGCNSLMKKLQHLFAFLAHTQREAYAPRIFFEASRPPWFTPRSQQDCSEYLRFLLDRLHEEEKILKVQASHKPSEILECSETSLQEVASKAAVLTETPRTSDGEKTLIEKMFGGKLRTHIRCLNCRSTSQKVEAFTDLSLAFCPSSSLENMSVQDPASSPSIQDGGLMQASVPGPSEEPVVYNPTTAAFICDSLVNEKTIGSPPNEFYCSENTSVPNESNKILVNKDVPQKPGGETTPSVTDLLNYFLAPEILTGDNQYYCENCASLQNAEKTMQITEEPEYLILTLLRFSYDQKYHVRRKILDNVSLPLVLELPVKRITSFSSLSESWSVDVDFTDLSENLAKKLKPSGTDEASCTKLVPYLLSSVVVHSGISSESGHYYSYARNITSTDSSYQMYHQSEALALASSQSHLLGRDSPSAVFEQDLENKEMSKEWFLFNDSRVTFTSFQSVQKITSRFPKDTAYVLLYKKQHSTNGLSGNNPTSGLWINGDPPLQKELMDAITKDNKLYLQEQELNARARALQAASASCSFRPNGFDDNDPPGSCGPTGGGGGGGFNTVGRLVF
Summary of the method: as §1

USP39 = target: T3, USP39 (UniProt Q53GS9)
T3 sequence (whole entry): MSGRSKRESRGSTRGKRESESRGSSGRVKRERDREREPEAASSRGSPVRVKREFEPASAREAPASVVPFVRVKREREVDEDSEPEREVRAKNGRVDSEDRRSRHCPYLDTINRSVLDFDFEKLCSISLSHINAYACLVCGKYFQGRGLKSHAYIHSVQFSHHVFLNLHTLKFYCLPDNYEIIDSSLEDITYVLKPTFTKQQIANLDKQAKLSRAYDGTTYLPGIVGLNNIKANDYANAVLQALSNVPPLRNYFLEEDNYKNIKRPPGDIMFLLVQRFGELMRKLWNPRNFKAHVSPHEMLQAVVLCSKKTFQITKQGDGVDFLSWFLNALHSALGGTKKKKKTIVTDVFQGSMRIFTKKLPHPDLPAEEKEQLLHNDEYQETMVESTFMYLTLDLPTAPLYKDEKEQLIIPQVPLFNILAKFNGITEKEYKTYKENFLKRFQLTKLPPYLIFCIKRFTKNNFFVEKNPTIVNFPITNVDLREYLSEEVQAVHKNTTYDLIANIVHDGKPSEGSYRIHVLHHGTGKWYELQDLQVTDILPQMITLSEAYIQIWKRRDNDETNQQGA
Summary of the method: as §1

USP4 = target: T4, USP4 (UniProt Q13107)
T4 sequence (whole entry): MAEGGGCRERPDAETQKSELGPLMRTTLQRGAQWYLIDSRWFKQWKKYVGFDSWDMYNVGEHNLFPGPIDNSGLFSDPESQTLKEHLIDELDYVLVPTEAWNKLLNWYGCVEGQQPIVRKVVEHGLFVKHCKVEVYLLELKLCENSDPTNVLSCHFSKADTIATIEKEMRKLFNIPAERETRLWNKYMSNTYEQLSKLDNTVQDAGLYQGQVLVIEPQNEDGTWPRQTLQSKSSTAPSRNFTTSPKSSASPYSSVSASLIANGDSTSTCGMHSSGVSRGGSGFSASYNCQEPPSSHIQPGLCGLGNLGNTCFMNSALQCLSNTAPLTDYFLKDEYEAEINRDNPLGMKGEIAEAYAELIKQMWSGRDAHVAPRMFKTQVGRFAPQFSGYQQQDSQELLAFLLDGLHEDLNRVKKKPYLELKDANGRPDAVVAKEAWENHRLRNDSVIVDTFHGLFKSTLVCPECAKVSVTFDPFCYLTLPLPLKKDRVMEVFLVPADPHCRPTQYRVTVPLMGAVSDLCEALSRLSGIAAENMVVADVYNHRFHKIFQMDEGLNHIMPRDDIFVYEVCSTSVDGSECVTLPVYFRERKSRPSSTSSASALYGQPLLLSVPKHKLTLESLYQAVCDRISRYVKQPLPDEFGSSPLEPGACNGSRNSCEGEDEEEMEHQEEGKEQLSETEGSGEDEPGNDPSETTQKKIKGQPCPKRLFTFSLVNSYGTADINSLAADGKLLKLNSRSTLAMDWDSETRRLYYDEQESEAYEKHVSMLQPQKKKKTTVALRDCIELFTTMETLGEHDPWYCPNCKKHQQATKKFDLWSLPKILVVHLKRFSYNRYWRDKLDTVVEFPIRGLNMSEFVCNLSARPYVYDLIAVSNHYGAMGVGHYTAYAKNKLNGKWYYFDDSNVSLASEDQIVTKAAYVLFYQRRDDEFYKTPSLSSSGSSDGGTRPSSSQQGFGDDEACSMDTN
Summary of the method: as §1

Measured: log2 ratio of Biotin-Ahx-Ub-VS probe labelling

Sequence of USP34 (Q70CQ2 whole entry, the tested form may be a part): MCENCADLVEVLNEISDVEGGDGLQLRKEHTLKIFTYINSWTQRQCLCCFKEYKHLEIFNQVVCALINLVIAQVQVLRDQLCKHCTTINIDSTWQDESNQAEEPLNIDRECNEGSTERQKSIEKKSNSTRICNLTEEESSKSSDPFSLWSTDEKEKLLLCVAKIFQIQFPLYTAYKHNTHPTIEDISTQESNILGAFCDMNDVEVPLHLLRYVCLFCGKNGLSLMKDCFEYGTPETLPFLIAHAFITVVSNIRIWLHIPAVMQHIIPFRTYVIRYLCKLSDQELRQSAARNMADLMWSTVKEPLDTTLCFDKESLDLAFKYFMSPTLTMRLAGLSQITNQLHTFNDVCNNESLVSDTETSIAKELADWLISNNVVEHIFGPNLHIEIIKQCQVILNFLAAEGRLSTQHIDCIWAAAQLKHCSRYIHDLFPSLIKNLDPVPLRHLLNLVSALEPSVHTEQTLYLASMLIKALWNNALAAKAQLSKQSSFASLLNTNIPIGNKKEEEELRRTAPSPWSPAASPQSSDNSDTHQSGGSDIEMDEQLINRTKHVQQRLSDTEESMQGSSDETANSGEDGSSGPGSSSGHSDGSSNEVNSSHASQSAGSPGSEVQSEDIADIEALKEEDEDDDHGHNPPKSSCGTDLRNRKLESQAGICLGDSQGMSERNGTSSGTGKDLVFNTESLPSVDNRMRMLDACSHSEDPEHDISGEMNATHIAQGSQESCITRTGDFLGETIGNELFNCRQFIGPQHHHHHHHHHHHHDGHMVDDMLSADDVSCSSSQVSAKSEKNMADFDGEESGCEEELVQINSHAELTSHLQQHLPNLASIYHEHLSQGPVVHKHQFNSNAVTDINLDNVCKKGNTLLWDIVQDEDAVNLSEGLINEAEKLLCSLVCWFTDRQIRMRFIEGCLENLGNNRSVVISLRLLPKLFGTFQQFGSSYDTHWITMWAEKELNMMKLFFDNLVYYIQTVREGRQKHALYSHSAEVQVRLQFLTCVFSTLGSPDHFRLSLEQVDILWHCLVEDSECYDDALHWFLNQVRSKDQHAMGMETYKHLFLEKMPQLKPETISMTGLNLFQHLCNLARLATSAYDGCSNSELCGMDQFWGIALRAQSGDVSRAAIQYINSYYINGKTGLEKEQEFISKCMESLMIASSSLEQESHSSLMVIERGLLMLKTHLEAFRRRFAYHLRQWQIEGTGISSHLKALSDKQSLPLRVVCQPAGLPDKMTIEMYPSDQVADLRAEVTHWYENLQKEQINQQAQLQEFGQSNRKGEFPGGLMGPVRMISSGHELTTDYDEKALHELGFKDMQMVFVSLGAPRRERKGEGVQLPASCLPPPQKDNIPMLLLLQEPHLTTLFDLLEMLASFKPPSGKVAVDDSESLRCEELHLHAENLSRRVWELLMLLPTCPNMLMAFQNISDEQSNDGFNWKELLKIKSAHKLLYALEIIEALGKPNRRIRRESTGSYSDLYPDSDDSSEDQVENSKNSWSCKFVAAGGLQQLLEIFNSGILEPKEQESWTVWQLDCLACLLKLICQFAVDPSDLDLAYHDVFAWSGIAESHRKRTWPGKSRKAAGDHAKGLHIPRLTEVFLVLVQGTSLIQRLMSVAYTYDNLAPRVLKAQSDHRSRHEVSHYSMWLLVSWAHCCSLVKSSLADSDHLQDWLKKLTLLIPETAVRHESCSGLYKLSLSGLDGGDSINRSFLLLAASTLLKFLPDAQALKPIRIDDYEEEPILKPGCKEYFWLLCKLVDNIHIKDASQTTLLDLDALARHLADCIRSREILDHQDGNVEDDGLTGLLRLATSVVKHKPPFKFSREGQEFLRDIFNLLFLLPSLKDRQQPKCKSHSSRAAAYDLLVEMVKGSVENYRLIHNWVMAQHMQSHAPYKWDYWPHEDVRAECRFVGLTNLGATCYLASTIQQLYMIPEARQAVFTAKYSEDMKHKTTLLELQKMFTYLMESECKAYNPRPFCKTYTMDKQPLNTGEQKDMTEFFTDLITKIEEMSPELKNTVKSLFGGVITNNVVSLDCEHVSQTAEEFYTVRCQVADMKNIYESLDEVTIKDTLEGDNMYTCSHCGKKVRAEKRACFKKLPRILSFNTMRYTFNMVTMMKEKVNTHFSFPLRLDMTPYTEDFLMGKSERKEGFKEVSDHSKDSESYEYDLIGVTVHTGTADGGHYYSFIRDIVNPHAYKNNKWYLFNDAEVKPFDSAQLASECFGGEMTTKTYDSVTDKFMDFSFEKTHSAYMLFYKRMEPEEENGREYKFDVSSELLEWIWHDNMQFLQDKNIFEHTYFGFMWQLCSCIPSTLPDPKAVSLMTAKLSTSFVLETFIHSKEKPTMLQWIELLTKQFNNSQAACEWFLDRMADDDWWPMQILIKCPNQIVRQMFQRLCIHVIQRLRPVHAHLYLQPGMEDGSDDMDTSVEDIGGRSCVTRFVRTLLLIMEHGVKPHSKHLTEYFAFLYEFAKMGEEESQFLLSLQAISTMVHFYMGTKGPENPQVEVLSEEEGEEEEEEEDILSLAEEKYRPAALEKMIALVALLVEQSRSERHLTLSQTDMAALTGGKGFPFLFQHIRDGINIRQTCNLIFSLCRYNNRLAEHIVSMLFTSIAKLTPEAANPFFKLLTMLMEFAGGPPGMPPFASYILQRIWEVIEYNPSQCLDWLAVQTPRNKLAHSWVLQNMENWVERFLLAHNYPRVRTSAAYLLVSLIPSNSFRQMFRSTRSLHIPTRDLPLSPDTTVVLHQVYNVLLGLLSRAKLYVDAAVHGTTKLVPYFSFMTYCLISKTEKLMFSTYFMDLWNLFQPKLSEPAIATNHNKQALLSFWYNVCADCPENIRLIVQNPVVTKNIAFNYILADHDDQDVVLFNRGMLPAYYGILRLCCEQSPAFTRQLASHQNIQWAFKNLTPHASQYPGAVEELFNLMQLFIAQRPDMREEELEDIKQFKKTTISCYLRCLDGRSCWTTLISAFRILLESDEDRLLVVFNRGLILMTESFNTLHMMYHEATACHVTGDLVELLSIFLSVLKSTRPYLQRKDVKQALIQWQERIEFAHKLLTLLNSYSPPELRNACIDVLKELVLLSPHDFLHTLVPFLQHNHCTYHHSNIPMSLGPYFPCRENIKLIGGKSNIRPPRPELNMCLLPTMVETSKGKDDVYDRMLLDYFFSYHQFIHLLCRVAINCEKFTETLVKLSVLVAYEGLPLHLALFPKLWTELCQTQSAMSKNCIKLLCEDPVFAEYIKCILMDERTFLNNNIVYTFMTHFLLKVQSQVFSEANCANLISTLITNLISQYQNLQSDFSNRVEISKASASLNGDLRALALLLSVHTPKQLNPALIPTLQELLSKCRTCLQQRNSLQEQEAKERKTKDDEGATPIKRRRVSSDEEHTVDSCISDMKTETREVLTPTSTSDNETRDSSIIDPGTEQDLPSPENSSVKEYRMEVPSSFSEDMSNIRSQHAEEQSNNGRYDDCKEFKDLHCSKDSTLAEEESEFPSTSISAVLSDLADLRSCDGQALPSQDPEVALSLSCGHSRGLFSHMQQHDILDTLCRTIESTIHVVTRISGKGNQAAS

O=C(CCl)N1CCc2nc[nH]c2C1c1ccc(Cl)cc1 (stereo not given)
inactive: USP34 -0.355 | USP36 -0.00322 | USP38 -0.0469 | USP39 0.0317 | USP4 -0.375

— the supplement of paper PMC11732987, “Enantioselective OTUD7B fragment discovery through chemoproteomics screening and high-throughput optimisation” (Communications Chemistry, 2025)
